The panel holds about 83,000 compounds, 20% with a hit somewhere; the sample as a whole holds those more often.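 Assay: single dose, 48 h. Readout: percent growth (0 = no net growth; negative = cell death). Active: <10.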 Values without a mark were called inactive. Active and inactive are the calls of the source.

The assay deals with HL-60(TB) leukemia. The assay can be described thus: NCI-60 one-dose screen, 48 h (100 = growth as untreated, 0 = no growth, -100 = all killed). Conditions: 10 µM unless noted.
With `O=C1/C(=C/c2c[nH]c(=O)[nH]c2=O)SC(=S)N1Cc1ccccc1`, the growth is 99.3%.
As to `C[C@]12CC[C@@H]3c4cc(OC(F)F)c(OS(N)(=O)=O)cc4CC[C@H]3[C@@H]1CC[C@@H]2O`, the growth is 1.17% (active).
With `Nc1c(C(=O)Nc2c(Cl)cccc2Cl)sc2nc3c(cc12)CCCC3`, the growth is 35%.
The result for `N#Cc1c(-c2ccc(Cl)cc2)nc(NCCO)[nH]c1=O` reads 102%.
To `CN1C(=O)C(=Cc2cn(Cc3ccccc3)c3ccc(Br)cc23)C(=O)N(C)C1=O` belongs 73.3%.
The result for `COCCCNS(=O)(=O)c1ncnc2nc[nH]c12` reads 82.2%.
`N#C/C(=C1C=C/C(=N/O)C(Br)=C/1)c1ccccc1`: the growth is -20.5% (active).
The result for `CSc1nc2c(c(=O)n1C)CN(Cc1ccccc1)C(=O)CN2` reads 84.9%.
As to `O=C(O)c1cc([N+](=O)[O-])ccc1Oc1ccccc1`, the growth is 88.6%.
The result for `Nc1c(C(=O)Nc2ccccc2)sc2nc3c(cc12)CCCC3` reads 15.5%; that for `Oc1ccc(Cl)cc1-c1cc(-c2ccc(Cl)cc2)n[nH]1`, 60.4%.
Turning to `C=CCn1c(SCC(=O)Nc2ccc(C(=O)/C=C/c3ccc(Cl)cc3)cc2)nnc1-c1cc(OC)c(OC)c(OC)c1`, the growth was 97.7%.
Turning to `CCC(CCCN(CC)CCc1ccccc1)OC(=O)c1cc(OC)c(OC)c(OC)c1` (stereo not drawn), the growth was 95%.
Consider `CC(=O)Nc1ccc(C=Nc2ccc3ccccc3c2)cc1`, for which the growth was 107%.
With `COc1ccc(N(Cc2cc(OC)c(OC)c(OC)c2)C2OC(=O)c3ccccc32)cc1` (stereo not drawn), the growth was 2.92% (active).
The result for `CN(C)CCOc1cccc(NC2=C(Cl)C(=O)C(Nc3cccc(OCCN(C)C)c3)=C(Cl)C2=O)c1` reads -51% (active); that for `O=C(c1nc2ccccc2[nH]1)C1C(c2ccc(F)cc2)C2CC3CCCCC3N2[C@@]12C(=O)Nc1ccc(Cl)cc12` (stereo partly drawn), 33.2%; that for `COc1cc(/C=C/C(=O)N2c3ccccc3CC2C)c(OC)c2c1OCO2` (stereo not drawn), 91.7%.
Take `COc1cc(/C=C/C(=O)c2nc3cc(F)ccc3nc2C)cc(OC)c1OC`: the growth is -45.6% (active).
The result for `CCCn1c(=S)sc2c1nc(C)n1c(Nc3ccccc3)nnc21` reads 45.3%; that for `COc1cc(C2CC(c3ccccc3)=NN2C=O)ccc1Oc1nc2c(c(=O)n(C)c(=O)n2C)n1C` (stereo not drawn), 101%.
As to `COc1ccc(C(=O)c2cc(OC)c(OC)c(OC)c2)cc1O`, the growth is -29.1% (active).
Consider `COc1ccc(C2C(C#N)=C(N)Oc3c2sc2c(Br)cccc32)cc1` (stereo not drawn), for which the growth is -9.13% (active).
To `NS(=O)(=O)c1ccc(-n2nc(-c3ccc(Cl)cc3)c3ccccc3c2=O)cc1` belongs 95.2%; to `COc1ccc2c(c1)CC/C(=C\c1ccc(OCC(=O)Nc3nc4ccccc4s3)cc1)C2=O`, 87.6%; to `COC(=O)c1ccc2c(c1)nc(-c1ccc(Cl)cc1)n2-c1cc(C(C)(C)C)[nH]n1`, 14.9%.
The result for `NC[C@H](O)c1ccc(O)c(O)c1` reads 98.8%; that for `COc1cc(-c2nn(C(=O)NS(=O)(=O)c3ccccc3)cc2-c2ccncc2)ccc1Cl`, 98.1%.
